# Measured values reported in PubChem BioAssay (NCI).
# Compounds without any hit were thinned out: in the full panel of roughly 83,000, 20% have a hit.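 Single-dose data. Exposure time 48 hours. Values below 10 considered active.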 Activity calls are given as the source filed them.
# Tested on: MDA-MB-468 breast
# Experiment: NCI-60 one-dose screen, 48 h (100 = growth as untreated, 0 = no growth, -100 = all killed)
# Conditions: 10 µM unless noted
row,SMILES,growth
1,CC(=O)c1c(Nc2cccc(F)c2)[nH]c2c(Cl)cc(Cl)c(Cl)c2c1=O,-10.2% (active)
2,O=[n+]1ccn([O-])c2ccccc21,86.9% (inactive)
3,COc1ccc(C(=O)/C=C/c2c[n+](=O)c3ccc(F)cc3n2[O-])cc1,101% (inactive)
4,COC(=O)C1CCCN1C(=O)[C@@H]1CCCN1C(=O)[C@H](Cc1c[nH]c2ccccc12)NC(=S)Nc1cc(C(F)(F)F)cc(C(F)(F)F)c1 (stereo not given in full),44.3% (inactive)
5,CCNC(=O)N1CCc2cc(OC)c(OCCc3ccc(OC)nc3)cc2C1c1ccc(OC)cc1C (stereo not given),26.7% (inactive)
6,Cc1nn(-c2nc3ccccc3[nH]2)c2c1C(c1ccc(OCC(N)=O)cc1)CC(=O)N2 (stereo not given),108% (inactive)
7,COc1cc(-c2nc3sccn3c2-c2ccnc(NCCNS(=O)(=O)c3ccc(Cl)cc3)n2)ccc1F,29.7% (inactive)
8,CNCC[C@H](Oc1cccc2ccccc12)c1cccs1,82% (inactive)
9,Brc1ccc2[nH]cc(-c3nc(-c4c[nH]c5ncccc45)cs3)c2c1,43.6% (inactive)
10,CC1(C)CC(OCCCC[P+](c2ccccc2)(c2ccccc2)c2ccccc2)CC(C)(C)N1O,-44.2% (active)
11,CS(=O)(=O)c1cccnn1,74% (inactive)
12,COc1cc(/C=C/C(=O)c2cccnc2Nc2ccc(F)cc2)cc(OC)c1OC,16.3% (inactive)
13,N#CC1C(=O)NC(c2ccccc2[N+](=O)[O-])c2sc3c(F)cccc3c21 (stereo not given),-49% (active)
14,CC(=O)OC/C=C(/C)C[P+](c1ccccc1)(c1ccccc1)c1ccccc1,1.61% (active)
15,CC(O)/C=C/C=C/C(O)CC/C=C/C(=O)NCC(C)(C)O (stereo not given),102% (inactive)
16,C=C(C)[C@@H]1CC[C@]2(C(=O)O)CC[C@]3(C)[C@H](CC[C@@H]4[C@@]5(C)C/C(=C/c6cccc(I)c6)C(=O)C(C)(C)[C@@H]5CC[C@]43C)[C@@H]12,25.6% (inactive)
17,CC1CCc2c(sc3nc(SCC(=O)N/N=C/c4cccc(O)c4O)n(-c4ccccc4)c(=O)c23)C1 (stereo not given),77.7% (inactive)
18,CC[C@]1(O)CC2CN(CCc3c([nH]c4ccccc34)[C@@](C(=O)OC)(c3cc4c(cc3OC)N(C)[C@H]3[C@@](O)(C(=O)OC)[C@H](OC(C)=O)[C@]5(CC)C=CCN6CC[C@]43[C@@H]65)C2)C1 (stereo not given in full),16.1% (inactive)
19,COc1cc(/C=C/C(=O)CC(=O)/C=C/c2cc(Br)c(OC)c(OC)c2)cc(Br)c1OC,97.2% (inactive)
20,Cc1ccc(-c2cc3nc(C(Cl)Cl)nc(C)n3n2)cc1,110% (inactive)

row,SMILES,growth
1,Nc1nc(-c2cccc([N+](=O)[O-])c2)c(N=Nc2cccc(Cl)c2)s1,11.5% (inactive)
2,COc1ccc2c(c1)O/C(=C\c1ccc([N+](=O)[O-])s1)C2=O,-1.9% (active)
3,O=C(OCc1ccc2c(Br)cc(Br)c(O)c2n1)c1cc2ccccc2[nH]1,-73.2% (active)
4,CC(C)(C)OC(=O)N1CC(Cn2cc(C(F)(F)F)c3c(Cl)ncnc32)C1,-46.8% (active)
5,O=C(/C=C1\C(=O)N(Cc2ccc([N+](=O)[O-])cc2)c2ccccc21)c1ccc(OCCN2CCCC2)cc1,59.4% (inactive)
6,CCOC(=O)C1=C(C(=O)OCC)N(c2cc(OC)c(OC)c(OC)c2)C(N)=C(C#N)C1c1cc(=O)[nH]c2ccccc12 (stereo not given),92% (inactive)
7,COc1ccc(NC(=O)COCCOCCNC[C@@H]2C(=O)O[C@H]3[C@H]2CC/C(COC(=O)OC/C2=C/CC[C@@]4(C)O[C@H]4[C@H]4OC(=O)[C@@H](CN(C)C)[C@@H]4CC2)=C\CC[C@@]2(C)O[C@@H]32)c(O)c1C(N)=O,-19.5% (active)
8,Cc1[nH]n(C(N)=S)c(=O)c1N=Nc1ccc(F)c(Cl)c1,154% (inactive)
9,CCCCn1c(Cc2ccc(Cl)cc2)nc2cc(OC)c(OC)cc2c1=O,58.6% (inactive)
10,Cc1oc(-c2ccc(Cl)cc2)nc1/C=C/C(=O)c1ccccc1,95% (inactive)
11,Nc1nc(C(=O)N/N=C/c2ccc(F)cc2)nn1-c1ccc(S(N)(=O)=O)cc1,102% (inactive)
12,OCCNc1nc(Nc2ccc(C3=NN(c4cc(Cl)cc(Cl)c4)C(c4ccc(C(F)(F)F)cc4)C3)cc2)nc(N2CCOCC2)n1 (stereo not given),66.7% (inactive)
13,COc1ccc(CCNC(=O)COc2cc3c(Nc4ccc(F)c(Cl)c4)ncnc3cc2OC)cc1OC,-10.1% (active)
14,C#CCNC(=S)N/N=C(\C)c1ccccn1,-31.4% (active)
15,CC(=O)Nc1ccc(S(=O)(=O)n2ccc(-c3ccc4c(c3)CCC(C)(C)O4)n2)cc1,24.9% (inactive)
16,C/C(Cc1ccc(Cl)cc1)=C(\c1ccc(OCCN2CCCCCC2)cc1)c1ccc(OC(=O)C2CCCCC2)cc1,52.2% (inactive)
17,COc1ccc(-c2nc3c(ncc4ccc(=O)[nH]c43)s2)cc1,62.9% (inactive)
18,Nc1[nH]nc(Nc2ccccc2)c1-c1nc2ccccc2s1,17.5% (inactive)
19,Cc1cccc(C)c1N=c1oc2ccc(Cl)cc2nc1-c1ccccc1O,94.8% (inactive)
20,Clc1cccc(C2Cc3cnccc3-c3[nH]c4ccncc4c32)c1 (stereo not given),5.96% (active)
